Most compounds without a hit are left out; they make up all but 11% or so of the library.
Vaccinia mCherry: qHTS for Stage-Specific Inhibitors of Vaccinia Orthopoxvirus: mCherry Reporter Primary qHTS. Vaccinia virus mCherry reporter infection, fluorescence. Potency, µM (doses to about 36.5 µM), actives largely listed as inhibitors. 310,000 compounds, 0.63% hits. AID 720579, 2013; calls by dose curve; tested in A549 cells; note: nearly all actives have a fitted effect of over 35% in size
Vaccinia Venus: qHTS for Stage-Specific Inhibitors of Vaccinia Orthopoxvirus: Venus Reporter Primary qHTS; Vaccinia virus Venus reporter expression, fluorescence; Potency, µM (titrated, usually from 36.5 µM), usual class: inhibitors; 330,000 compounds, 0.46% hits; AID 720580, 2013; calls by dose curve; tested in A549 cells; note: nearly all actives have a fitted effect of over 30% in size
Pf growth 96h: Primary qHTS for delayed death inhibitors of the malarial parasite plastid, 96 hour incubation; P. falciparum luciferase reporter growth, 96 h; Potency, µM (doses to about 28.7 µM), usual class: inhibitors; 320,000 compounds, 6.9% hits; AID 504834, 2011
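96 h incubation, 37 C, 5% CO2, of luciferase-reporter P. falciparum-infected RBCs (2% hematocrit, 0.05% parasitemia final) with test compounds; endpoint luminescence.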
NS1 function inh: qHTS Assay for Inhibitors of Influenza NS1 Protein Function; AID 2326, 2010; Potency, µM (highest dose often 46.1 µM); 270,000 compounds, 0.4% hits; calls by dose curve; note: actives are rising curves; nearly all actives have a fitted effect of over 50% in size
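Growth recovery, yeast-based: influenza A NS1 expressed in S. cerevisiae causes slow growth, and suppressors are detected by OD600. The parent strain without NS1 is used as positive control.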
Pf growth 48h: Primary qHTS for delayed death inhibitors of the malarial parasite plastid, 48 hour incubation | P. falciparum luciferase growth in erythrocytes, 48 h | Potency, µM (titrated, usually from 28.7 µM), hits mostly inhibitors | 310,000 compounds, 5.9% hits | AID 504832, 2011
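In quantitative HTS format, infected erythrocytes bearing luciferase-reporter parasites were treated for a single generation at 37 C. Luminescence after adding detection reagent served as the growth measure.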
HCV inh: qHTS Assay for Inhibitors of Hepatitis C Virus (HCV); Huh7.5.1 HCVcc-Cre infection, luciferase reporter, 44 h; Potency, µM (top dose mostly 41.8 µM), actives largely listed as inhibitors; AID 651820, 2012; 340,000 compounds, 3.4% hits
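Cells seeded at 1,000/well and cultured 4 h, then compounds added followed by HCVcc-Cre virus (~0.5 moi). After 44 h further culture, luciferase substrate was added, plates held 15 min at room temperature, and luminescence read for 15 sec.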
Large screens that a line does not name were inactive. Unless noted, calls come from the whole dose curve; as a rule, active = well fitted inhibition curve with a large enough effect; inconclusive = small, poorly fitted or top-dose-only effect, or another doubt; inactive = no such curve, though single readings can be large or run the other way.

COc1ccc(CNC(=O)c2ccc(-c3ccccc3)cc2)cc1	none
CCCCN(C(=O)CN1C(=O)C2CCCCC2C1=O)c1c(N)n(CCC)c(=O)[nH]c1=O (configuration not stated)	none (no result: NS1 function inh)
COc1cc(OC)c2ccc(=O)oc2c1C(CCN1CCOCC1)c1ccc2c(c1)OCO2 (configuration not stated)	none (no result: Pf growth 96h, NS1 function inh, Pf growth 48h)
CC[N+](CC)(CC)CCCCOc1ccc2c(c1)C(=O)c1cc(OCCCC[N+](CC)(CC)CC)ccc1-2	Pf growth 96h inconclusive, Pf growth 48h 0.066µM, HCV inh inconclusive (no result: Vaccinia mCherry, Vaccinia Venus)
CCN=C1SC(CC(=O)NCCc2ccc(OC)cc2)C(=O)N1CC (configuration not stated)	none (no result: Vaccinia mCherry, Vaccinia Venus, Pf growth 96h)
OCCNCc1cc(Br)ccc1OCc1ccc(Cl)cc1	Pf growth 96h inconclusive, Pf growth 48h inconclusive, HCV inh inconclusive
CC(=O)c1cc(N2CCOCC2)ccc1[N+](=O)[O-]	none
COc1ccc(NC(=O)C2CCCN(S(=O)(=O)c3ccc4c(c3)CC(C)N4C(C)=O)C2)cc1 (configuration not stated)	Pf growth 48h 13.1µM, HCV inh inconclusive
CCCC[N+]12CCC(CC1)C(C(=O)c1cccs1)C2 (configuration not stated)	Pf growth 96h 2.62µM, Pf growth 48h 10.4µM (no result: Vaccinia mCherry)
CCC(=O)Nc1nc(-c2ccc3c(c2)OCCO3)cs1	HCV inh inconclusive
COc1cccc(-c2c(C#N)c(N)nc3c2c(C)nn3-c2ccccc2)c1O	Pf growth 96h 0.522µM, Pf growth 48h 0.37µM, HCV inh inconclusive (no result: Vaccinia mCherry, Vaccinia Venus)
COc1ccc(C(=O)/C=C/C(=O)N(Cc2ccccc2OC)C(C(=O)NC2CCCCC2)c2ccncc2)c(O)c1 (configuration not stated)	Vaccinia Venus inconclusive, Pf growth 48h 11.7µM, HCV inh inconclusive
Cc1ccc(CN2CCc3c(OCC(=O)Nc4cc(C)ccc4C)cccc3C2=O)cc1	Pf growth 96h 5.9µM, Pf growth 48h inconclusive (no result: Vaccinia mCherry, Vaccinia Venus)
Cc1sc2ncnc(N3CCC(C(=O)Nc4cc(C(F)(F)F)ccc4OCC(F)(F)F)CC3)c2c1C	HCV inh 7.9µM (no result: Vaccinia mCherry, Vaccinia Venus, Pf growth 96h, NS1 function inh, Pf growth 48h)
O=C(N/N=C/c1ccc(OC2CSC2)cc1)c1ccccc1	Pf growth 96h inconclusive, Pf growth 48h 12µM
O=C(N/N=C/c1cccc(O)c1)c1ccc(COc2cccc3cccnc23)cc1	Pf growth 96h inconclusive, HCV inh inconclusive (no result: NS1 function inh)
COc1ccc(C(CCN2CCOCC2)c2c(OC)cc(OC)c3ccc(=O)oc23)cc1 (configuration not stated)	HCV inh 2.8µM (no result: Pf growth 96h, NS1 function inh, Pf growth 48h)
CC(=O)NC(CC(=O)NCCCn1ccc2ccccc21)c1ccccc1 (configuration not stated)	none
O=C(O)c1ccccc1CSc1nnnn1-c1ccccc1	none
c1ccc(Cn2nnnc2C(c2ccncc2)N2CCOCC2)cc1 (configuration not stated)	Pf growth 96h 0.74µM
COc1cc(CNCC(O)c2ccccc2)ccc1OCc1ccc(Cl)nc1 (configuration not stated)	Pf growth 96h 3.7µM, HCV inh inconclusive (no result: Pf growth 48h)
COc1ccc(O[C@H]2C=C[C@@H](c3ccccc3)O[C@@H]2COC(=O)CC/C(C)=N/OC[C@@H](O)COCc2ccco2)cc1	Pf growth 96h inconclusive, Pf growth 48h inconclusive (no result: Vaccinia mCherry, Vaccinia Venus)
Cc1ccccc1CS(=O)(=O)CCC(=O)NCCN1CCN(c2cccc(Cl)c2)CC1	HCV inh inconclusive
COc1ccc(CCn2c(=N)c(S(=O)(=O)c3ccccc3)cc3c(=O)n4ccccc4nc32)cc1	Pf growth 96h inconclusive, Pf growth 48h inconclusive (no result: Vaccinia mCherry, Vaccinia Venus)
Clc1ccc(OCCSc2ncccn2)c(Br)c1	HCV inh 11µM
CC(C)(C)c1ccc(OCc2ccc(C(=O)N/N=C/c3ccc(O)c(O)c3)cc2)cc1	Pf growth 96h inconclusive, Pf growth 48h inconclusive, HCV inh 5.6µM (no result: NS1 function inh)
COc1ccc(/C=C2\Sc3ccc(C(=O)NCC4CCCO4)cc3N(C)C2=O)cc1 (configuration not stated)	Pf growth 96h inconclusive, Pf growth 48h inconclusive, HCV inh inconclusive
CC1CN(c2ccc([N+](=O)[O-])cc2F)CCN1C(=O)c1ccco1 (configuration not stated)	none (no result: HCV inh)
CCOC(=O)Cc1nn(C(C)C)c(=O)c2ccccc12	Pf growth 96h inconclusive
COc1ccc(CCNC(=O)CCCn2c(=O)c3ccccc3n(Cc3ccccc3C#N)c2=O)cc1OC	none (no result: Pf growth 96h, NS1 function inh, Pf growth 48h, HCV inh)
CCCCNC(=O)CNC(=O)c1cccs1	none (no result: Vaccinia mCherry, Vaccinia Venus)
CC1=NN(/C(=N\c2nnc(C)s2)Nc2ccccc2)[C@H](c2cccc3ccccc23)S1	Pf growth 96h 9.3µM, Pf growth 48h 6.6µM, HCV inh inconclusive (no result: Vaccinia mCherry, Vaccinia Venus)
CCOc1cc(CNCCO)cc(Br)c1OCc1cccs1	Vaccinia Venus inconclusive, Pf growth 96h inconclusive, Pf growth 48h inconclusive, HCV inh 5.6µM
COc1ccc(Nc2ncc(C(=O)N3CCC(C(N)=O)CC3)c3ccccc23)cc1	none (no result: Vaccinia mCherry, Vaccinia Venus)
COc1cc(C(CCN2CCOCC2)c2c(OC)cc(OC)c3c(-c4ccccc4)cc(=O)oc23)cc(OC)c1OC (configuration not stated)	HCV inh inconclusive (no result: Pf growth 96h, NS1 function inh, Pf growth 48h)
Cc1ccccc1Nc1nc(N)nc(COC(=O)c2cccc(S(=O)(=O)NCc3ccccc3)c2)n1	Vaccinia Venus inconclusive, Pf growth 96h 13µM, Pf growth 48h inconclusive
O=C(c1cc(C2CC2)nn1-c1ccccc1)N1CCN(Cc2ccccc2F)CC1	Pf growth 48h inconclusive (no result: NS1 function inh)
COc1ccc(-c2cc(C(F)(F)F)nc(SCCC(=O)NCc3ccccc3)n2)cc1	Pf growth 48h 15µM, HCV inh inconclusive (no result: Vaccinia mCherry, Pf growth 96h)
O=C(c1cc(C2CC2)nn1-c1ccccc1)N1CCN(Cc2ccc(Cl)cc2)CC1	Pf growth 96h inconclusive, Pf growth 48h inconclusive, HCV inh 7.1µM (no result: Vaccinia mCherry, Vaccinia Venus, NS1 function inh)
CNCc1c(OCc2ccc(F)cc2)ccc2ccccc12	Pf growth 96h inconclusive, Pf growth 48h 15µM
Cc1ccc(S(=O)(=O)c2cc3c(=O)n4ccccc4nc3n(C3CCCC3)c2=N)cc1	Pf growth 48h 5.22µM, HCV inh 5.01µM
CC(C)CN(C(=O)CCc1ccccc1)c1c(N)n(CC(C)C)c(=O)[nH]c1=O	none
O[C@@H](CNC[C@H](O)c1ccccc1)c1ccccc1	Pf growth 96h 9.3µM, Pf growth 48h 9.3µM
COC(=O)C1=C(c2ccc(OCc3ccccc3)cc2)C[C@@H]2CC[C@H]1N2C(=O)NCCCc1ccccc1	Vaccinia Venus inconclusive, Pf growth 96h inconclusive, Pf growth 48h inconclusive, HCV inh 6.3µM (no result: NS1 function inh)
O=[N+]([O-])c1cccc(S(=O)(=O)Nc2cccc(-c3ccc(N4CCCC4)nn3)c2)c1	Pf growth 96h 6.6µM, Pf growth 48h inconclusive (no result: NS1 function inh)
CCCn1c(C(=O)OC)cc2c1ccn2-c1ccc(F)cc1	Pf growth 96h inconclusive, Pf growth 48h inconclusive, HCV inh 31.6µM (no result: Vaccinia mCherry, Vaccinia Venus)
CC1CCC(NCC(O)c2ccccc2)CC1 (configuration not stated)	Pf growth 96h 6.6µM (no result: Vaccinia mCherry, Vaccinia Venus, Pf growth 48h)
CCc1ccccc1OCC(=O)Nc1nc(-c2cccnc2)cs1	Vaccinia mCherry inconclusive, Vaccinia Venus inconclusive, Pf growth 96h 4.1µM, Pf growth 48h 4.1µM, HCV inh inconclusive (no result: NS1 function inh)
COc1ccc(C2C(=O)N(C3CCCCC3)CC(=O)N2Cc2ccco2)cc1 (configuration not stated)	none (no result: Vaccinia mCherry, Vaccinia Venus)

Source: PubChem (National Center for Advancing Translational Sciences (NCATS))
